Data on eight molecules can be found in PubChem BioAssay (NCI).

Among the test systems are DU-145 prostate; K-562 leukemia; MALME-3M melanoma; MDA-MB-231 breast; RXF 393 renal; SF-268 CNS; SF-295 CNS; SF-539 CNS; UACC-257 melanoma; M14 melanoma; HCT-15 colon; HT29 colon; SNB-75 CNS; SNB-19 CNS; U251 CNS; PC-3 prostate; SK-MEL-5 melanoma; UACC-62 melanoma; LOX IMVI melanoma; SK-MEL-28 melanoma.
What all share (assay): NCI-60 one-dose screen, 48 h (100 = growth as untreated, 0 = no growth, -100 = all killed)
What all share (conditions): 10 µM unless noted

About 83,000 compounds went through this panel and 20% of them were active in at least one assay; those are over-represented in the sample as a whole.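 Interpretation: 100, growth as untreated; towards 0, rising growth inhibition; 0, no net growth; 0 to -100, cell death. Compounds scoring below 10 were considered active.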 A number with no mark means an inactive call. Calls of active or inactive are those of the source.

In the case of `Cc1[nH]nc2ccc3nc(-c4cnn(CCO)c4)c4c(c3c12)CCCC4`, the growth in the assay on DU-145 prostate is 37.9%; with K-562 leukemia, 38.5%; with MALME-3M melanoma it was 41%; in the assay with MDA-MB-231 breast, 40%; in the assay with RXF 393 renal it was -6.62% (active); in the assay with SF-268 CNS, 58.1%. Further, the growth with SF-295 CNS was 43.4%; with SF-539 CNS, 33.7%; in the assay on UACC-257 melanoma it was 83.1%; with M14 melanoma, 27.4%; with HCT-15 colon, 23.3%; with HT29 colon it was 31.3%. Also, the growth in the assay with SNB-75 CNS is 31.9%; in the assay with SNB-19 CNS, 74.4%; with U251 CNS it was 57.2%; with PC-3 prostate, 40.4%; in the assay on SK-MEL-5 melanoma it was 31.7%; in the assay on UACC-62 melanoma it was 34.8%. The figures for the growth in the assay with LOX IMVI melanoma and in the assay with SK-MEL-28 melanoma were 25.1% and 75.6%, respectively.

Regarding `COc1cc(CNC(=O)C[C@H](C)CCC=C(C)C)ccc1OCc1cn(-c2ccccc2Cl)nn1`, the growth is 90.1% with DU-145 prostate; 44.6% with K-562 leukemia; 68.2% in the assay with MALME-3M melanoma; 72.6% with MDA-MB-231 breast; 72.6% in the assay with RXF 393 renal; 82.4% in the assay on SF-268 CNS. Further, the growth is 56.4% with SF-295 CNS; 75.2% in the assay with SF-539 CNS; 60.3% in the assay on UACC-257 melanoma; 55.9% in the assay on M14 melanoma; 53.8% with HCT-15 colon; 76.7% with HT29 colon. In addition, the growth with SNB-75 CNS is 60%; in the assay on SNB-19 CNS, 61.3%; in the assay on U251 CNS it was 80.6%; with PC-3 prostate, 49.4%; in the assay with SK-MEL-5 melanoma it was 5.29% (active); in the assay on UACC-62 melanoma, 39.6%. Further, the results for the growth in the assay on LOX IMVI melanoma and in the assay with SK-MEL-28 melanoma were 56.4% and 69.8%, respectively.

As to `C=CC(=O)Nc1ccc(C(=O)/C=C/c2ccc(N(C)C)cc2)c(O)c1`, the growth in the assay with DU-145 prostate was 7.83% (active); in the assay on K-562 leukemia it was 12%; with MALME-3M melanoma, 3.17% (active); with MDA-MB-231 breast, 26.9%; in the assay with RXF 393 renal, -63.8% (active); in the assay with SF-268 CNS it was 21.5%. Further, the growth is 13.1% in the assay on SF-295 CNS; -21.8% (active) with SF-539 CNS; 0.649% (active) with UACC-257 melanoma; -5.06% (active) with M14 melanoma; -17.2% (active) in the assay on HCT-15 colon; -37.7% (active) in the assay on HT29 colon. Also, the growth with SNB-75 CNS was 28.1%; in the assay on SNB-19 CNS, 28.2%; with U251 CNS, -56.4% (active); in the assay on PC-3 prostate, 34.4%; in the assay with SK-MEL-5 melanoma, 2.1% (active); in the assay on UACC-62 melanoma, -25.3% (active). For the same molecule, the values for the growth in the assay on LOX IMVI melanoma and in the assay on SK-MEL-28 melanoma were -60.3% (active) and -6.18% (active), respectively.

In the case of `O=C1NC(=NC23CC4CC(CC(C4)C2)C3)N/C1=C\c1ccc2ncccc2c1`, the growth with DU-145 prostate is 3.46% (active); in the assay with K-562 leukemia, 11%; in the assay with MALME-3M melanoma, 2.17% (active); in the assay on MDA-MB-231 breast, -14% (active); in the assay with RXF 393 renal, -4.92% (active); in the assay with SF-268 CNS it was 35.2%. The growth was -29.6% (active) in the assay on SF-295 CNS; 2.08% (active) with SF-539 CNS; 50.6% in the assay with UACC-257 melanoma; 45.9% in the assay on M14 melanoma; -12% (active) in the assay on HCT-15 colon; 1.49% (active) in the assay on HT29 colon. The growth with SNB-75 CNS is -66.3% (active); in the assay on SNB-19 CNS, 5.85% (active); with U251 CNS it was -63.7% (active); in the assay with PC-3 prostate, -48.1% (active); in the assay with SK-MEL-5 melanoma, -9.19% (active); with UACC-62 melanoma, 23.6%. Further, the growth is -76.9% (active) in the assay with LOX IMVI melanoma and -3.01% (active) with SK-MEL-28 melanoma.

Turning to `O=C(c1ccc(O)cc1)C1[C@H](c2ccccc2Br)[C@@H](c2ccccc2)NC12C(=O)Nc1ccccc12` (stereo not given in full), the growth was 63.1% with DU-145 prostate; 29.4% in the assay on K-562 leukemia; 71.6% with MALME-3M melanoma; 41% in the assay with MDA-MB-231 breast; 20.8% with RXF 393 renal; 49.1% with SF-268 CNS. Also, the growth in the assay on SF-295 CNS is 27.9%; in the assay on SF-539 CNS it was 55%; in the assay on UACC-257 melanoma, 45.8%; in the assay on M14 melanoma it was 58.6%; with HCT-15 colon it was 34.7%; in the assay on HT29 colon it was -7.42% (active). Besides, the growth is 36.8% in the assay on SNB-75 CNS; 58.5% in the assay with SNB-19 CNS; 7.5% (active) in the assay on U251 CNS; 18.2% in the assay with PC-3 prostate; 28.1% with SK-MEL-5 melanoma; 31.9% with UACC-62 melanoma. Moreover, the values for the growth with LOX IMVI melanoma and in the assay with SK-MEL-28 melanoma were 5.24% (active) and 59.3%, respectively.

For the molecule `O=C1c2cccc3c(N4CCN(c5ccccc5)CC4)ccc(c23)C(=O)N1c1cccc(-c2nn(-c3ccccc3)cc2-c2nc3ccccc3s2)c1`, the growth is 108% in the assay with DU-145 prostate; 91.1% in the assay with K-562 leukemia; 88.8% in the assay on MALME-3M melanoma; 95.1% in the assay with MDA-MB-231 breast; 106% in the assay with RXF 393 renal; 101% in the assay with SF-268 CNS. The growth with SF-295 CNS was 103%; in the assay on SF-539 CNS it was 95.1%; with UACC-257 melanoma, 113%; in the assay on M14 melanoma, 104%; with HCT-15 colon, 112%; with HT29 colon, 116%. Further, the growth is 98.1% in the assay on SNB-75 CNS; 100% with SNB-19 CNS; 100% in the assay on U251 CNS; 85.9% with PC-3 prostate; 99% in the assay on SK-MEL-5 melanoma; 91.4% in the assay on UACC-62 melanoma. The growth is 94.5% in the assay with LOX IMVI melanoma and 104% with SK-MEL-28 melanoma.

Regarding `O=C(Nc1ccc(F)cc1)Nc1nc2ccc([N+](=O)[O-])cc2s1`, the growth is 24.2% in the assay on DU-145 prostate; 6.19% (active) in the assay on K-562 leukemia; -17.9% (active) in the assay on MALME-3M melanoma; -2.3% (active) in the assay with MDA-MB-231 breast; -14.9% (active) in the assay on RXF 393 renal; 18% in the assay with SF-268 CNS. The growth was -46% (active) with SF-295 CNS; 7.13% (active) in the assay on SF-539 CNS; -12.8% (active) with UACC-257 melanoma; -3.58% (active) with M14 melanoma; 6.88% (active) with HCT-15 colon; 4.5% (active) in the assay with HT29 colon. Also, the growth with SNB-75 CNS was -16.6% (active); in the assay with SNB-19 CNS it was 15.1%; with U251 CNS, 6.53% (active); in the assay with PC-3 prostate it was 18.4%; in the assay with SK-MEL-5 melanoma it was -84% (active); in the assay on UACC-62 melanoma, -5.55% (active). The results for the growth in the assay with LOX IMVI melanoma and with SK-MEL-28 melanoma were 12.5% and 7.31% (active), respectively.

Consider `Cc1ccc(S(=O)(=O)N(CCn2ccnc2[N+](=O)[O-])CCn2ccnc2[N+](=O)[O-])cc1`, for which the growth in the assay with DU-145 prostate was 106%; in the assay on K-562 leukemia it was 95.7%; in the assay with MALME-3M melanoma, 111%; in the assay with MDA-MB-231 breast, 104%; in the assay on RXF 393 renal it was 84.3%; with SF-268 CNS, 111%. The growth with SF-295 CNS is 109%; in the assay on SF-539 CNS it was 97.6%; in the assay with UACC-257 melanoma it was 108%; in the assay with M14 melanoma, 97.6%; with HCT-15 colon, 103%; in the assay with HT29 colon, 112%. Further, the growth with SNB-75 CNS was 96%; in the assay with SNB-19 CNS it was 101%; in the assay with U251 CNS, 102%; with PC-3 prostate it was 94.9%; with SK-MEL-5 melanoma, 99.3%; in the assay on UACC-62 melanoma, 94%. Moreover, the growth in the assay on LOX IMVI melanoma is 102%; in the assay on SK-MEL-28 melanoma, 106%.
